# According to PubChem BioAssay (Tox21):
# Where “and” joins values, the source holds several entries; their conditions need not be identical. Equal entries are not always repeated. A structure can be active in one record and inactive in another. Calls of active or inactive are those of the source. A call without a number means that no potency is given here. Unless noted, calls follow the shape of the dose curve; as a rule, active = well fitted curve in the direction sought with a large enough effect in the repeat runs; inconclusive = weak or mixed curves; inactive = no such curve, though single readings can be large; an effect the other way counts as inactive or inconclusive.
# Experiments:
# [1] = qHTS assay to identify small molecule antagonists of the thyroid receptor (TR) signaling pathway (AID 743065); also: nearly all actives have a fitted effect of over 55% in size; also: potency is read from the fitted curve at half-maximal effect
# In short: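 GH3.TRE-Luc rat pituitary cells carrying two TR response elements driving luciferase were plated for 4 h, given compound plus 1 nM T3 (final), and incubated 23.5 h at 37 C. ONE-Glo luminescence measured reporter inhibition; CellTiter-Fluor fluorescence tracked cytotoxicity.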
# [2] = system: thyroid hormone receptor (rat, GH3 cells); assay: qHTS assay to identify small molecule agonists of the thyroid receptor (TR) signaling pathway (AID 743066; calls by dose curve)
# [3] = biological target: Estrogen receptor (Homo sapiens) (UniProt P03372); assay: qHTS assay to identify small molecule antagonists of the estrogen receptor alpha (ER-alpha) signaling pathway (AID 743069; active = well fitted curve in the direction sought with a large enough effect in the signal ratio in the repeat runs, not every such curve was filed as active; inconclusive = weak or mixed curves, or effect the other way; inactive = no such curve, though single readings can be large or run the other way; the % refers to the signal ratio; also: potency is read from the fitted curve at half-maximal effect)
# In short: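 HEK293 cells stably carrying an ER-alpha-UAS-bla beta-lactamase reporter were pre-cultured overnight in 2% charcoal-stripped FBS medium. Test compounds in DMSO were added together with 17beta-estradiol for 18 hr at 37C. Read-out was fluorescence after 2 hr with LiveBLAzer B/G FRET substrate at room temperature.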
# [4] = qHTS assay to identify small molecule antagonists of the estrogen receptor alpha (ER-alpha) signaling pathway - cell viability counter screen (AID 743074; calls by dose curve; also: nearly all actives have a fitted effect of over 45% in size; also: potency is read from the fitted curve at half-maximal effect)
# [5] = biological target: Estrogen receptor (Homo sapiens) (UniProt P03372); assay: qHTS assay to identify small molecule agonists of the estrogen receptor alpha (ER-alpha) signaling pathway (AID 743075; calls by dose curve)
# [6] = biological target: Estrogen receptor (Homo sapiens) (UniProt P03372); assay: qHTS assay to identify small molecule agonists of the estrogen receptor alpha (ER-alpha) signaling pathway using the BG1 cell line (AID 743079); settings: BG1Luc4E2 cells, ERE-luciferase agonist, 22 h; activation: at 70.3 µM (top of the series); also: nearly all actives have a fitted effect of over 20% in size
# [7] = qHTS assay to identify small molecule antagonists of the estrogen receptor alpha (ER-alpha) signaling pathway using the BG1 cell line (AID 743080; calls by dose curve;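 also: BG1 cells stimulated with 17beta-estradiol alongside compound; nearly all actives have a fitted effect of over 25% in size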; also: potency is read from the fitted curve at half-maximal effect)
# In short: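 Seeding, 24 h rest, compound transfer from DMSO, 17beta-estradiol addition, 21.5 h incubation, CellTiter-Fluor (30 min, 37 C), then ONE-Glo (30 min, room temperature): this sequence was run on BG1-Luc-4E2 reporter cells.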
# [8] = qHTS assay to identify small molecule antagonists of the estrogen receptor alpha (ER-alpha) signaling pathway using the BG1 cell line - cell viability counter screen (AID 743081);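 also: compound given together with 17beta-estradiol as the ER stimulus; nearly all actives have a fitted effect of over 45% in size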; also: potency is read from the fitted curve at half-maximal effect
# Aromatase (Homo sapiens) = Aromatase (Homo sapiens) (UniProt P11511); assay: qHTS assay to identify aromatase inhibitors (AID 743083); also: nearly all actives have a fitted effect of over 55% in size; also: potency is read from the fitted curve at half-maximal effect
# [9] = qHTS assay to identify aromatase inhibitors - cell viability counter screen (AID 743084);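 also: cells stimulated with testosterone during compound exposure; nearly all actives have a fitted effect of over 55% in size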; also: potency is read from the fitted curve at half-maximal effect
# Sequence of Aromatase (Homo sapiens) (P11511 whole entry, looked up): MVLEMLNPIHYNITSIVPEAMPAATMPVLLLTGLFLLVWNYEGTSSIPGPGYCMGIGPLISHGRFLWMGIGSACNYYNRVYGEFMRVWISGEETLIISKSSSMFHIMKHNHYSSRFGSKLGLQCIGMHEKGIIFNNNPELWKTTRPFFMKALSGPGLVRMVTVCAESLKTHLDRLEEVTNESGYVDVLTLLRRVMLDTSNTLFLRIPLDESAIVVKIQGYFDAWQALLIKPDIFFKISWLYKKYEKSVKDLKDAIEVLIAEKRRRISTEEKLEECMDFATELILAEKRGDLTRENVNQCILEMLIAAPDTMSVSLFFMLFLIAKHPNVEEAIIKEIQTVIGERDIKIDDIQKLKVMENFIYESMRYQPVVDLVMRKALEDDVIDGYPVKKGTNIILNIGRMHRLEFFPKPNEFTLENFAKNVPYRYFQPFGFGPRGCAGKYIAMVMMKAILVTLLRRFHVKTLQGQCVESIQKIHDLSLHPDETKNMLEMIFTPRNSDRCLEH
# Sequence of Estrogen receptor (Homo sapiens) (P03372 whole entry, looked up): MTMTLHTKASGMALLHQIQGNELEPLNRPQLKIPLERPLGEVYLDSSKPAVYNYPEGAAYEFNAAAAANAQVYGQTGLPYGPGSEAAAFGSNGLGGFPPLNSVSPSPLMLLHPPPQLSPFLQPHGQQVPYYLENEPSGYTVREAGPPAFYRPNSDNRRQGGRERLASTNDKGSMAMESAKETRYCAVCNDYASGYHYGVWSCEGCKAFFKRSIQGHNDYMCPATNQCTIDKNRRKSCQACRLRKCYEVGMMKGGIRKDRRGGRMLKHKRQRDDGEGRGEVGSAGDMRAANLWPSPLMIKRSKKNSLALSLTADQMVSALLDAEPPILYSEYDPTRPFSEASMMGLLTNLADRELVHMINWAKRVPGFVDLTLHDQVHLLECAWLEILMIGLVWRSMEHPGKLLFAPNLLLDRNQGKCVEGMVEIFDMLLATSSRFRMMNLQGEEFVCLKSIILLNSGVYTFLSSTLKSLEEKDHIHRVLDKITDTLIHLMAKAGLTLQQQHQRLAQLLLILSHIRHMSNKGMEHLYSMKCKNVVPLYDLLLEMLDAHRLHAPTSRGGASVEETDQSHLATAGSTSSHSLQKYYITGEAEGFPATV
SMILES,Potency [1],Potency [2],Potency [3],Potency [4],Potency [5],Potency [6],Potency [7],Potency [8],Potency (Aromatase (Homo sapiens)),Potency [9]
ClC(Cl)C(Cl)(Cl)Cl,inactive,inactive,inactive,inactive,inactive,inactive,inactive,inactive,inactive,inactive
CNC(=O)CSP(=O)(OC)OC,inactive,inactive,inactive,inactive,inactive,inactive,inactive,inactive,inactive,inactive
CNC(=O)/C=C(\C)OP(=O)(OC)OC,inactive,inactive,inactive,inactive,inactive,inactive,inactive,inactive,inactive,inactive
CC(C)c1c(CN(C)C(C)Cc2ccccc2)n(C)n(-c2ccccc2)c1=O (stereo not given),11.4 µM (active),inactive,inactive,inactive,inactive,inactive,inactive,inactive,inactive,inactive
N#Cc1ccc(N(CC(N)=O)CC(F)(F)F)cc1C(F)(F)F,inactive,inactive,inactive,inactive,inactive,inactive,inactive,inactive,inactive,inactive
CCCCCCCCCCCCCCn1cc[n+](C)c1,1.09 µM (active) and 3.81 µM (active),inactive,7.78 µM [inconclusive] (active) and 1.22 µM [inconclusive] (active) and inactive,48.5 µM (active) and inactive,inactive,inactive,1.37 µM (active) and 4.8 µM (active) and inactive,30.7 µM (active) and 24.1 µM (active),2.44 µM (active) and 5.39 µM (active) and inactive,8.65 µM (active) and 38.1 µM (active)
CN(C)C(=S)SSC(=S)N(C)C,94.4 nM (active) and 269 nM (active) and 15.4 nM (active),inactive,inactive,inactive,inactive,,,inactive,188 nM (active) and 47.9 nM (active) and 15.4 nM (active),944 nM (active) and 75.9 nM (active) and 54.5 nM (active)
CC(C)=CCN1CC[C@@]2(C)c3cc(O)ccc3C[C@@H]1[C@@H]2C,21.4 µM (active),inactive,inactive,,inactive,inactive,,inactive,inactive,inactive
CCC1COC(Cn2cncn2)(c2ccc(Cl)cc2Cl)O1 (stereo not given),inactive,inactive,inactive,inactive,inactive,inactive,,inactive,24.3 µM (active),inactive
C=CC(=C)C,inactive,inactive,inactive,inactive,inactive,,,inactive,inactive,inactive
Cc1cc2c3c(c1)C(c1ccccc1)=N[C@@H](NC(=O)c1ccncc1)C(=O)N3CC2,24.3 µM (active),inactive,inactive,,inactive,inactive,inactive,,inactive,inactive
O=[N+]([O-])c1ccccc1-c1ccccc1,inactive,inactive,inactive,inactive,inactive,,inactive,inactive,inactive,inactive
